For some assays here: Entries with a potency or affinity are not part of this list.

Holding throughout (parameters): scale not given: direction of the effect not stated beside the values
Experiment [1] deals with Protein translocase subunit SecA (Escherichia coli (strain K12)) (UniProt P10408). The experiment is described as follows: Assay to Identify E. coli SecA ATPase Inhibitors. The format is functional. Conditions: 30 µM.
For experiment [2], the target named is T1, Ubiquitin-activating enzyme e1, putative (Leishmania donovani (strain BPK282A1)) (UniProt E9BSI1).
T1 sequence (whole entry): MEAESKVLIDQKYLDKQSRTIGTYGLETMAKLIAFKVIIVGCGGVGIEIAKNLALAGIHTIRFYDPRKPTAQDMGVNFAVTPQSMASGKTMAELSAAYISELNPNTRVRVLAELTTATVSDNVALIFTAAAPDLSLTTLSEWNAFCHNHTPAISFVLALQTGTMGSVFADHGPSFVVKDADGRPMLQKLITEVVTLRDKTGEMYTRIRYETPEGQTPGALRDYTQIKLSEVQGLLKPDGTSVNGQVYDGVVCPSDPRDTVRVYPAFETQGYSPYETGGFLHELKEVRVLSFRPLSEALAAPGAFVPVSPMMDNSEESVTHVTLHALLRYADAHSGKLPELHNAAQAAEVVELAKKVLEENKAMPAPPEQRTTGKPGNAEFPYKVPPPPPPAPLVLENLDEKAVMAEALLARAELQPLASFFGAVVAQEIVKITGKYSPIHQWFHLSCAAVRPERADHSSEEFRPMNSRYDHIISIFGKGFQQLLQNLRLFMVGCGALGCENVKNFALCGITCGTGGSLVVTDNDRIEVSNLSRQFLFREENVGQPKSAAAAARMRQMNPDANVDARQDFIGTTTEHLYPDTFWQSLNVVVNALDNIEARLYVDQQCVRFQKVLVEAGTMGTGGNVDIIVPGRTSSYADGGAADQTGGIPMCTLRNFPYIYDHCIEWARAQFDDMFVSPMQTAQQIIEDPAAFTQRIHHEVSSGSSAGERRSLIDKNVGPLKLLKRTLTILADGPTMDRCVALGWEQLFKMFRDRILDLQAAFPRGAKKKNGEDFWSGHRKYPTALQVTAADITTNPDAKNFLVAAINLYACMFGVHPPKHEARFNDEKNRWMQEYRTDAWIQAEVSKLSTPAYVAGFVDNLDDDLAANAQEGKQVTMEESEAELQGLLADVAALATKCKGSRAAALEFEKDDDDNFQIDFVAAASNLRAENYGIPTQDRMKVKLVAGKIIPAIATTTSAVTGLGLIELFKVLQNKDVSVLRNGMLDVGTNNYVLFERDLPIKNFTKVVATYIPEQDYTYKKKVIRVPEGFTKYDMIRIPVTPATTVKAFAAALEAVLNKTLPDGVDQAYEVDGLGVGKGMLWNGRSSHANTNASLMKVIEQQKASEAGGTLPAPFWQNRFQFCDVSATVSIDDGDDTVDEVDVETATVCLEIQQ
The experiment is described as follows: Leishmania donovani Ubiquitin Activating Enzyme (LdE1). The format is functional. As to conditions: 30 µM.

In experiment [3] the target is AMP-activated protein kinase, AMPK (Homo sapiens) (UniProt P54646+O43741+P54619+Q9UGJ0+Q9Y478+Q13131+Q9UGI9). The experiment is described as follows: AMP-dependent Kinase enzyme assay. An in vitro enzyme assay that detects ADP turnover that is directly proportional to AMPK activity. This uses naive AMPK that is activated during the assay with MK-8722. The experiment is classed as functional. As to conditions: 30 µM.

For experiment [4], the target named is Sialic acid-binding Ig-like lectin 9 (Homo sapiens) (UniProt Q9Y336). The experiment is described as follows: Hs-Siglec9 ALPHAscreen SOP 20170721. Conditions: 10 µM. For orientation: Bead proximity is the source of the signal in Alpha formats.
Chain of Sialic acid-binding Ig-like lectin 9 (Homo sapiens) (Q9Y336 whole entry): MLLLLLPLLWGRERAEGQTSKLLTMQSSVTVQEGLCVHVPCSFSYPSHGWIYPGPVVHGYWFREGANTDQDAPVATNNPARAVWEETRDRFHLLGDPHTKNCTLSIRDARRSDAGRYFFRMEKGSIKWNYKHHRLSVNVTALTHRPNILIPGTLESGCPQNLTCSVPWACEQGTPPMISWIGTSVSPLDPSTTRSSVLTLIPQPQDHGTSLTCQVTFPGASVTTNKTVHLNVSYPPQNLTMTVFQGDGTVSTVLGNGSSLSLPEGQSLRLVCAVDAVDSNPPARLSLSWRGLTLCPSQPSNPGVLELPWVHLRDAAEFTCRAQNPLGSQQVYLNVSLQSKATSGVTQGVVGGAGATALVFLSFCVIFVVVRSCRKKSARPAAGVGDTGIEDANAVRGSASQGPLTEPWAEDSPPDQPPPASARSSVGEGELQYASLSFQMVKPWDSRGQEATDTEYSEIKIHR
The next experiment concerns Trypanosoma cruzi. In words: Trypanosoma cruzi phosphomannomutase and mannose-1-phosphate guanylyltransferase assay. Conditions: 10 µM. The format is functional.
The target of experiment [5] is T2, Arginase-2, mitochondrial (Homo sapiens) (UniProt P78540).
T2 sequence (whole entry): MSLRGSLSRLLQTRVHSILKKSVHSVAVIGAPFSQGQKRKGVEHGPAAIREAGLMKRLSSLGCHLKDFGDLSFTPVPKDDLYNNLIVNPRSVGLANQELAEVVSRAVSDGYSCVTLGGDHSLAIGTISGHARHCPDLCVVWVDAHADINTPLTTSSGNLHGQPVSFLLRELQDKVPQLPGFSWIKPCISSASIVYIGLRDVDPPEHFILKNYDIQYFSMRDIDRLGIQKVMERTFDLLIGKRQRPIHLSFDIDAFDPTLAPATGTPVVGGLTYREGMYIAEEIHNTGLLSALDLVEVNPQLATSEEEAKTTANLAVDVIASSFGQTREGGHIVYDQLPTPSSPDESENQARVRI
The experiment is described as follows: in vitro enzyme assay to detect the production of urea directly proportional to the activity of Arginase II. Further: in the data most compounds retested in dose-response had high values. The format is functional. As to conditions: 33.3 µM.

Experiment [6] addresses T3, Proteasome subunit beta (Trypanosoma cruzi) (UniProt O96673).
T3 sequence (whole entry): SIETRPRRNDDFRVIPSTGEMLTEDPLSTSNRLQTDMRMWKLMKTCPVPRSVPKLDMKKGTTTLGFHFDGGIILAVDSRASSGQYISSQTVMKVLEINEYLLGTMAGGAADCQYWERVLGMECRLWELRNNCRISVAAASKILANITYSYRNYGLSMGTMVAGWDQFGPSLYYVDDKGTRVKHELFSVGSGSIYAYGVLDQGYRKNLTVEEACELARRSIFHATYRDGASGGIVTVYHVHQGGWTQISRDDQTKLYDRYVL
In words: Trypanosoma cruzi proteasome chymotrypsin-like activity (TcProtChymo) assay. Further: in the data most compounds retested in dose-response had high values. As to conditions: 9.37 µM. The experiment is classed as functional.

Another experiment is filed under the species Homo sapiens. The experiment is described as follows: To identify inhibition of the IFN signalling (Jak-Stat) pathway via expression of an eGFP reporter gene under the control of an IFN-stimulated response element (ISRE) containing MxA promoter. The experiment is classed as functional. As to conditions: 30 µM.
For experiment [7], the target named is T4, Tyrosyl-tRNA synthetase, putative (Trypanosoma cruzi (strain CL Brener)) (UniProt Q4DSP6).
T4 sequence (whole entry): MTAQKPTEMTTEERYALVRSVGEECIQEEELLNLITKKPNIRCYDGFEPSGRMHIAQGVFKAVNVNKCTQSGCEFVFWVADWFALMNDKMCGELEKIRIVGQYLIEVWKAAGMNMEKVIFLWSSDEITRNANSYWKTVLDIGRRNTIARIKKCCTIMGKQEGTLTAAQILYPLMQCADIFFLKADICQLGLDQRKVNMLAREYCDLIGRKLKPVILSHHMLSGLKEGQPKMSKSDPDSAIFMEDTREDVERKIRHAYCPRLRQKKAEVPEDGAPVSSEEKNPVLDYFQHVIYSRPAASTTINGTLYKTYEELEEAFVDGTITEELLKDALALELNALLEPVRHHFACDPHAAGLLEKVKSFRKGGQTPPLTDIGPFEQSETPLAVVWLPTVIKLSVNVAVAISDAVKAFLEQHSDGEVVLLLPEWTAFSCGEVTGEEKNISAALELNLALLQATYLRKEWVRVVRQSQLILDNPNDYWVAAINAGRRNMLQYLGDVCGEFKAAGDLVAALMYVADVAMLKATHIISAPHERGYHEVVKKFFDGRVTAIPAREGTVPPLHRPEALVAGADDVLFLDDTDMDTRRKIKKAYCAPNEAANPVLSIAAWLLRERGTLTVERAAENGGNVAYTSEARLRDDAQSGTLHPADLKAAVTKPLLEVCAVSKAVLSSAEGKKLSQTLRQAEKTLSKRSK
In words: Trypanosoma cruzi tyrosyl tRNA synthetase (TcYRS) _High Tyrosine SOP. Further: in the data most compounds retested in dose-response had high values. The format is functional. As to conditions: 30 µM.

Experiment [8] addresses T4, Tyrosyl-tRNA synthetase, putative (Trypanosoma cruzi (strain CL Brener)). In words: Trypanosoma cruzi tyrosyl tRNA synthetase (TcYRS) SOP. The format is functional. As to conditions: 30 µM.
In experiment [9] the target is Chromo domain-containing protein 1 (Saccharomyces cerevisiae (strain ATCC 204508 / S288c) (Baker's yeast)) (UniProt P32657). In words: ScCHD-1 Enzyme Inhibition Assay. Further: in the data most compounds retested in dose-response had high values. The format is functional. Conditions: 30 µM.
Chain of Chromo domain-containing protein 1 (Saccharomyces cerevisiae (strain ATCC 204508 / S288c) (Baker's yeast)) (P32657 whole entry, the tested form may be a part): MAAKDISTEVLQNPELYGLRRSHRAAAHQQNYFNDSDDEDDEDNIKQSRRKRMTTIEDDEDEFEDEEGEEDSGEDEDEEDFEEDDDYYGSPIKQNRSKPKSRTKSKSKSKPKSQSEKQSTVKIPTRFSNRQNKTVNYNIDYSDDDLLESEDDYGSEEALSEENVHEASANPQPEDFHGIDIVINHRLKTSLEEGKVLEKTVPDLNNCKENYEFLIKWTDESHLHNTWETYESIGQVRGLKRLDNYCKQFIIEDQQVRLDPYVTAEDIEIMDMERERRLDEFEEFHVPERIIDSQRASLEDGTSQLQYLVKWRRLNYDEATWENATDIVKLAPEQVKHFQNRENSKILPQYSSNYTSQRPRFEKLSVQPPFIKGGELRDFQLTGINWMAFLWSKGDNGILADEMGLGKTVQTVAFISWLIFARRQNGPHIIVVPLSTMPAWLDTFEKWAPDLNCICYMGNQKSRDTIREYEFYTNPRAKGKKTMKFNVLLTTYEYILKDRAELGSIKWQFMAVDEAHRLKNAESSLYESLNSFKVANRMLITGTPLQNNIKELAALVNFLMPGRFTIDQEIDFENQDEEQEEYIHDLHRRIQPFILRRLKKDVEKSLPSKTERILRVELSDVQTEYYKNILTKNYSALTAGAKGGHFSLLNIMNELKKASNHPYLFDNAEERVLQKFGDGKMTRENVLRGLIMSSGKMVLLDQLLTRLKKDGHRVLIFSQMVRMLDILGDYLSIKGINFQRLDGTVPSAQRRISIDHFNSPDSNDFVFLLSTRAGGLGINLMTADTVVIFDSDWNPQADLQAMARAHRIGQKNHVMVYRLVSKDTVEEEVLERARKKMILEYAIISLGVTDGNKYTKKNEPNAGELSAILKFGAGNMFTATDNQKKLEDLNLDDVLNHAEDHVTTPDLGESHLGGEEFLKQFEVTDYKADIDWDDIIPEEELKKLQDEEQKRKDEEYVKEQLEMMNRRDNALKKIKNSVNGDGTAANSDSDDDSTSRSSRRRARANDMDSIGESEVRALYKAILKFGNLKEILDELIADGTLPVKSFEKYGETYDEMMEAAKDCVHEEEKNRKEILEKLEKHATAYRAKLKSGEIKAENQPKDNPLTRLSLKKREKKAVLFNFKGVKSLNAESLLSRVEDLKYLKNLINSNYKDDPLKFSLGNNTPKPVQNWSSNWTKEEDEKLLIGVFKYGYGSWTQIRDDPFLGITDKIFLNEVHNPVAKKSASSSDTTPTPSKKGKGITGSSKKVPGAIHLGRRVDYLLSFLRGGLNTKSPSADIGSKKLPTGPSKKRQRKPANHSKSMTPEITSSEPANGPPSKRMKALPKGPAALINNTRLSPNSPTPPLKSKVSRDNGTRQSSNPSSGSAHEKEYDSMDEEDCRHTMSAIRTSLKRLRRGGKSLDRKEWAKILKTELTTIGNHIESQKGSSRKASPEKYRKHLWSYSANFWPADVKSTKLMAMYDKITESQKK

Chain of Protein translocase subunit SecA (Escherichia coli (strain K12)) (P10408 whole entry): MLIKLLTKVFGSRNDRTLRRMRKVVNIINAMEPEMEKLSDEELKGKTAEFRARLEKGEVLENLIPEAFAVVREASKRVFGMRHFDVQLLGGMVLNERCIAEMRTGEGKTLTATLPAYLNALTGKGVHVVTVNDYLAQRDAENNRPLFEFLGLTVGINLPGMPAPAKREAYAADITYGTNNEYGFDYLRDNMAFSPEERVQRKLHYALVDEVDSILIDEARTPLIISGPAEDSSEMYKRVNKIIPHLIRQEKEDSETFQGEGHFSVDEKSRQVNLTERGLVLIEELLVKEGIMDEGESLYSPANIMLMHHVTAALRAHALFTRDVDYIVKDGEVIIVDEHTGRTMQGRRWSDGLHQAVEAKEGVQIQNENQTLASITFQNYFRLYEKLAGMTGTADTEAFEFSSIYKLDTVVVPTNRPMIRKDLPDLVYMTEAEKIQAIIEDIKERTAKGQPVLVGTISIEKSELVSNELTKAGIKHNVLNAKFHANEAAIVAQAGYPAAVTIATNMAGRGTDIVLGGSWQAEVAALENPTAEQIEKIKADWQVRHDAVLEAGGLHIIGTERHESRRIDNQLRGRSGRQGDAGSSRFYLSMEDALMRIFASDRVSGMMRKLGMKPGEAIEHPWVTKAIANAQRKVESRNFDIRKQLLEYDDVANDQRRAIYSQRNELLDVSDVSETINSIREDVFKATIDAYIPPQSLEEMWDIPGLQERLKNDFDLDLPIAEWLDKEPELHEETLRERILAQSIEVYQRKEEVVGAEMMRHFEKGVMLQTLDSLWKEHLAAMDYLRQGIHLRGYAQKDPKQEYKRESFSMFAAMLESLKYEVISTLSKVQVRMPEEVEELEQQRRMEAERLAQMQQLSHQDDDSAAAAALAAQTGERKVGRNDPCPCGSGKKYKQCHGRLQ

With `COCCN1C[C@@H]2CCCO[C@@H]2[C@H](N(C)Cc2ccco2)C1`, the Percent Effect in experiment [1] was -2.66%; in experiment [2] it was 10.7%; in [3] it was 1.93%; in experiment [4], -6.59%; in the experiment on Trypanosoma cruzi it was 2.56%; in experiment [5], 50.6%. For the same compound, the Percent Effect in experiment [6] was 11%; in the experiment filed under Homo sapiens, 16.7%; in experiment [7], 7.45%; in experiment [8] it was 16.7%; in experiment [9], -2.07%.
For `CCn1c(CN(C)C)nnc1C1CCN(Cc2ccccc2)CC1`, the Percent Effect was -0.0485% in [1]; 10.4% in experiment [2]; 2.85% in experiment [3]; 13.5% in experiment [4]; 5.61% with Trypanosoma cruzi; -6.9% in experiment [5]. For the same compound, the Percent Effect in experiment [6] was 11.7%; in the experiment filed under Homo sapiens, 12.4%; in [7] it was 7.53%; in experiment [8], 21%; in [9] it was -8.57%.
On to `CCC(=O)N1CCC(c2nnc(Cn3cncn3)n2C2CC2)CC1`, for which the Percent Effect in experiment [1] is -0.998%; in [2], 15.3%; in experiment [3], -1.98%; in [4] it was 12.9%; with Trypanosoma cruzi, 5.34%; in experiment [5], 16.3%. Moreover, the Percent Effect was 17.7% in [6]; 0.244% in the experiment filed under Homo sapiens; -1.05% in experiment [7]; 15.4% in [8]; -3.53% in experiment [9].
Turning to `O=S1(=O)C[C@@H]2[C@H](C1)N(Cc1cc(Cl)cc(Cl)c1)CCN2CC1CC1`, the Percent Effect was -4.25% in experiment [1]; 8% in experiment [2]; -0.723% in experiment [3]; -1.32% in [4]; -2.24% in the experiment on Trypanosoma cruzi; 1.56% in experiment [5]. Moreover, the Percent Effect was 12% in experiment [6]; 22.5% in the experiment filed under Homo sapiens; 2.73% in [7]; 11.1% in experiment [8]; -6.73% in experiment [9].
As for `CN(Cc1ccsc1)C(=O)c1cc2c([nH]c1=O)CCCC2=O`, the Percent Effect in experiment [1] is -3.09%; in experiment [2], 13.5%; in [3], -2.3%; in [4], 9.82%; in the experiment with Trypanosoma cruzi, -2.32%; in experiment [5] it was -0.185%. The Percent Effect in experiment [6] is 16.5%; in the experiment filed under Homo sapiens it was 3%; in [7] it was 4.95%; in experiment [8] it was 18.3%; in experiment [9] it was -6.06%.
On to `O=c1[nH]c(CN(Cc2ccco2)C2CCCC2)nc2ccccc12`, for which the Percent Effect in experiment [1] was -2.15%; in experiment [2], 18.2%; in experiment [3], 7.19%; in experiment [4], 1.72%; in the experiment with Trypanosoma cruzi it was 3.75%; in experiment [5], 0.712%. In addition, the Percent Effect in [6] is 10.5%; in the experiment listed under Homo sapiens it was 26.1%; in experiment [7], 8.74%; in experiment [8] it was 24.4%; in [9], -9.34%.
For the compound `O=C(c1cccc(S(=O)(=O)NCCCc2ncc[nH]2)c1)N1CCOCC1`, the Percent Effect in experiment [1] is -1.26%; in experiment [2], 5.48%; in experiment [3] it was -0.693%; in experiment [4] it was -4.52%; in the experiment on Trypanosoma cruzi, -7.05%; in experiment [5] it was 4.09%. The Percent Effect is 13.8% in [6]; 5.99% in the experiment listed under Homo sapiens; 2.15% in [7]; 7.5% in experiment [8]; -3.79% in experiment [9].
On to `CC(C)Nc1nc(N2CCCC2)nc2c1CN(C(C)C)CC2`, for which the Percent Effect is 1.43% in experiment [1]; -2.67% in [2]; -5.03% in experiment [3]; 21.2% in [4]; 4.63% in the experiment with Trypanosoma cruzi; -29.6% in experiment [5]. For the same compound, the Percent Effect in experiment [6] was 14.7%; in the experiment listed under Homo sapiens it was -15.2%; in experiment [7] it was 5.21%; in experiment [8], -2.5%; in experiment [9], -5.55%.
With `Cc1ccoc1C(=O)N1CC[C@H]2OCC[C@@]2(COCc2ccncc2)C1`, the Percent Effect in [1] was -0.155%; in experiment [2], 15.6%; in experiment [3], 3.21%; in [4], 3.48%; in the experiment on Trypanosoma cruzi, 2.07%; in experiment [5] it was 7.1%. Moreover, the Percent Effect in experiment [6] is 17.2%; in the experiment filed under Homo sapiens, 23.7%; in experiment [7] it was 7.41%; in [8] it was 16.7%; in [9] it was -9.72%.
Turning to `Cn1ccc(-c2cc(C(=O)N3CCOCC3)c3ccccn23)n1`, the Percent Effect in experiment [1] is 1.94%; in [2], 10.8%; in experiment [3] it was 19.9%; in experiment [4] it was 17.5%; with Trypanosoma cruzi, -8.5%; in [5] it was 2.87%. Further, the Percent Effect in experiment [6] is 12.7%; in the experiment listed under Homo sapiens, 35.5%; in [7] it was -4.32%; in experiment [8], 2.56%; in experiment [9], -7.76%.

(Values after ChEMBL document CHEMBL3988442, “University of Dundee, Small-Polar-MMV Screening Library” (2021).)
